The test system of one test is T1, MRCKB.
T1 construct: gene CDC42BPB

The next test relates to T2, MST1.
T2 construct: gene STK4

In a further test the test system is T3, MST3.
T3 construct: gene STK24

Another test deals with T4, NDR1.
T4 construct: gene STK38
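Also: kd values determined as follow-up on hits from a single-replicate KINOMEscan panel screen.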

Take `COc1ccc2nc(-c3cccc(C)n3)nc(Nc3ccncc3)c2c1` [GSK204919]: in the test with MRCKB, the Kd is 0.52 µM.

As to `Cc1cccc(-c2nc(C)cc(Nc3ccncc3)n2)n1` [GSK257997], the equilibrium dissociation constant (Kd) in the test with MRCKB worked out at 0.58 µM.

In the test with MST1R, `Fc1cc(Cl)ccc1Nc1ccnc2cc(I)ccc12` [GW551191] yielded a dissociation constant (Kd) above 10 µM.

Take `Nc1ncnc2[nH]c(-c3ccccc3)nc12` [AH5015]: the Kd in the test with MST1 and in the test on PAK3 was above 10 µM each time.

`O=C1NC(=O)C(N2CCc3ccccc32)=C1c1ccccc1Cl` [SB-373598]: the dissociation constant Kd in the test with MST1 and in the test on PAK3 was above 10 µM throughout.

In the test on MST3, `CS(=O)(=O)c1ccc(-c2c(-c3ncn[nH]3)sc(N3CCOCC3)c2C#N)cc1` gave a Kd above 10 µM.

Consider `CSc1nn2c(=O)cc(N3CCOCC3)nc2n1Cc1cccc(C(F)(F)F)c1C` [GSK2363608], for which the Kd in the test with MST4 and in the test on NEK2 was above 10 µM each time.

As to `COc1cc2ncn(-c3cc(OCC4CCCO4)c(C(N)=O)s3)c2cc1OC` (stereo not drawn) [GSK204607], in the test with MYLK4, binding was put at a Kd of 0.5 µM.

Take `Cc1ccc(NC(=O)Nc2cccc(Cl)c2)cc1-c1ccc(C(=O)Nc2ccncc2)cc1` [GSK1398468]: the Kd in the test on MYO3A was above 10 µM.

In the test on NDR1, `CC(C)(C)c1ccc(C(=O)Nc2cn3cc(Cl)ccc3n2)cc1` had a dissociation constant Kd above 10 µM.

Consider `NC(=O)c1nnc2ccccc2c1N`, for which the Kd in the test on NEK10 turned out to be 0.43 µM.

In turn, `CCn1c(-c2ccccn2)nc2cnccc21` [SB-736398] registered a Kd with NEK1 above 10 µM.

Take `CCCc1ccc(S(=O)(=O)NC2CCN(c3ccnc(Nc4ccc(F)cc4)n3)C2)cc1` (stereo not drawn) [GSK1379715]: in the test on NEK1, the Kd was above 10 µM.

With `O=C(O)COc1ncnc2cc(-c3ccc4[nH]ncc4c3)sc12`, the affinity in the test on NEK3, expressed as Kd, was 0.21 µM.

`Cn1ccc2ncnc(Oc3ccc(Nc4nc5ccccc5[nH]4)cc3)c21` showed a Kd with NEK4 above 10 µM.

Consider `COc1ccc(CNC(=O)NC2CCN(c3ccnc(Nc4cc(OC)c(OC)c(OC)c4)n3)C2)cc1` (stereo not drawn) [GSK1379748], for which, in the test on NEK5, the Kd is 0.73 µM.

Regarding `COc1cc(Nc2nccc(N3CCC(NC(=O)Nc4cc(C)ccc4C)C3)n2)cc(OC)c1OC` (stereo not drawn) [GSK1379762], the affinity with NEK5, expressed as Kd, was 2.3 µM.

In the test with PAK6, `CS(=O)(=O)c1ccc(-c2nc3n(c2-c2ccncc2)CCC3)cc1` [SKF-105942] had a Kd above 10 µM.

Values taken from article PMC5540273 (PLoS ONE, 2017).
